Measured values published in ChEMBL document CHEMBL4303122, “Identification of potential treatments for COVID-19 through artificial intelligence-enabled phenomic analysis of human cells infected with SARS-CoV-2” (2020).
In all, about 1,600 compounds were measured (“Hit score”: median about 0.13, highest 2% from about 0.46 on). This excerpt belongs to a sample that is enriched for the highest values.

The molecules below were run on SARS-CoV-2 (assay: Antiviral activity against SARS-CoV-2 (USA-WA1/2020 strain) measured by imaging in HRCE cells at MOI 0.4 after 96 hrs (reported as hit score from 0-1 for on-disease vs off-disease activity: scores >0.6 considered hits)).
Format: functional, Homo sapiens

Structure (SMILES)	Hit score
O=C(O)c1cc2ccccc2c(Cc2c(O)c(C(=O)O)cc3ccccc23)c1O [PAMOIC ACID]	0.0734
COc1cc(Nc2ncc(F)c(Nc3ccc4c(n3)NC(=O)C(C)(C)O4)n2)cc(OC)c1OC [R-406]	0.1646
Cc1ccc(/C=C2/C(=O)C3(C)CCC2C3(C)C)cc1 (stereo not drawn) [ENZACAMENE]	0.1975
C=CCOc1ccccc1OCC(O)CNC(C)C (stereo not drawn) [OXPRENOLOL]	0.08363
COc1cccc(Nc2c(C(N)=O)cnc3c(C)cc(S(=O)(=O)c4cccc(C(=O)N(C)C)c4)cc23)c1 [GSK-256066]	-0.006373
CC[C@@H](CO)NC(=O)[C@@H]1C=C2c3cccc4[nH]cc(c34)C[C@H]2N(C)C1 [METHYLERGONOVINE]	0.219
Cc1cn(-c2cc(NC(=O)c3ccc(C)c(Nc4nccc(-c5cccnc5)n4)c3)cc(C(F)(F)F)c2)cn1 [NILOTINIB]	0.4816
CCc1cc2c(cc1CC)CC(NC[C@H](O)c1ccc(O)c3[nH]c(=O)ccc13)C2 [INDACATEROL]	-0.2891
CC(SC(=O)c1cccs1)C(=O)NCC(=O)O (stereo not drawn) [STEPRONIN]	0.2404
Cc1nc(NC(=O)N2CCC[C@H]2C(N)=O)sc1-c1ccnc(C(C)(C)C(F)(F)F)c1 [ALPELISIB]	0.6194
C=C1/C(=C\C=C2/CCC[C@]3(C)[C@@H]([C@H](C)OCCC(C)(C)O)CC[C@@H]23)C[C@@H](O)C[C@@H]1O [MAXACALCITOL]	-0.1282
CO/N=C(\C(=O)N[C@@H]1C(=O)N2C(C(=O)[O-])=C(C[n+]3cccc4c3CCC4)CS[C@H]12)c1csc(N)n1 [CEFPIROME]	0.1204
C=C1CC[C@H](O)C/C1=C/C=C1\CCC[C@]2(C)[C@@H]([C@H](C)CC[C@@H](O)C(C)(C)O)CC[C@@H]12 [SECALCIFEROL]	0.3632
Cc1cc(-c2ccc(/N=N/c3ccc4c(S(=O)(=O)[O-])cc(S(=O)(=O)[O-])c(N)c4c3O)c(C)c2)ccc1/N=N/c1ccc2c(S(=O)(=O)[O-])cc(S(=O)(=O)[O-])c(N)c2c1O.[Na+].[Na+].[Na+].[Na+] [EVANS BLUE]	0.2486
Cc1ccc(NC(=O)C2(c3ccc4c(c3)OC(F)(F)O4)CC2)nc1-c1cccc(C(=O)O)c1 [LUMACAFTOR]	0.04797
C[C@]12CC[C@H]3[C@@H](CC[C@@]45O[C@@H]4C(O)=C(C#N)C[C@]35C)[C@@H]1CC[C@@H]2O [TRILOSTANE]	0.3178
CCC(c1ccccc1)c1c(O)c2ccccc2oc1=O (stereo not drawn) [PHENPROCOUMON]	0.1829
CN(C(=O)C(Cl)Cl)c1ccc(O)cc1 [DILOXANIDE]	-0.0329
N[C@@H]1[C@H]2CN(c3nc4c(cc3F)c(=O)c(C(=O)O)cn4-c3ccc(F)cc3F)C[C@@H]12 [TROVAFLOXACIN]	0.134
CC(C)(C)NC[C@H](O)COc1ccccc1C1CCCC1 [PENBUTOLOL]	0.4905
C[C@H](CCC(=O)O)[C@H]1CC[C@H]2[C@@H]3[C@@H](O)C[C@@H]4C[C@H](O)CC[C@]4(C)[C@H]3CC[C@]12C [URSODIOL]	0.2784
CO[C@H]1C[C@@H]2CC[C@@H](C)[C@@](O)(O2)C(=O)C(=O)N2CCCC[C@H]2C(=O)O[C@H]([C@H](C)C[C@@H]2CC[C@H](n3cnnn3)[C@H](OC)C2)CC(=O)[C@H](C)/C=C(\C)[C@@H](O)[C@@H](OC)C(=O)[C@H](C)C[C@H](C)/C=C/C=C/C=C/1C [ZOTAROLIMUS]	0.6315

Structure (SMILES)	Hit score
O=C(O)c1ccc2c(c1)nc(Nc1cccc(Cl)c1)c1ccncc12 [SILMITASERTIB]	0.7608
CC(=O)[C@@]1(O)CC[C@H]2[C@@H]3CCC4=CC(=O)CCC4=C3[C@@H](c3ccc(N(C)C)cc3)C[C@@]21C [ULIPRISTAL]	0.1448
CC(C)(C)NCC(O)c1ccccc1Cl (stereo not drawn) [TULOBUTEROL]	-0.01366
CC(C)NCC(O)COc1cccc2[nH]ccc12 (stereo not drawn) [PINDOLOL]	0.3758
Cc1oc(=O)oc1COC(=O)C1=C([C@H]2CCCO2)S[C@@H]2[C@@H]([C@@H](C)O)C(=O)N12 [FAROPENEM MEDOXOMIL]	0.000691
COc1cccc(N2CCN(C3=Nc4c(F)cccc4[C@H](CC(=O)O)N3c3cc(C(F)(F)F)ccc3OC)CC2)c1 [LETERMOVIR]	0.3651
C=CC[C@@H]1/C=C(\C)C[C@H](C)C[C@H](OC)[C@H]2O[C@@](O)(C(=O)C(=O)N3CCCC[C@H]3C(=O)O[C@H](/C(C)=C/[C@@H]3CC[C@@H](O)[C@H](OC)C3)[C@H](C)[C@@H](O)CC1=O)[C@H](C)C[C@@H]2OC [TACROLIMUS ANHYDROUS]	0.3285
CC(C)OC(=O)CCC/C=C\C[C@@H]1[C@@H](CC[C@@H](O)CCc2ccccc2)[C@H](O)C[C@@H]1O [LATANOPROST]	0.04489
NS(=O)(=O)c1cc(-c2nnn[nH]2)c(NCc2cccs2)cc1Cl [AZOSEMIDE]	0.09549
C[C@]1(Cn2ccnn2)[C@H](C(=O)O)N2C(=O)C[C@H]2S1(=O)=O [TAZOBACTAM]	0.04532
CO[C@]12C[C@@H](COC(=O)c3cncc(Br)c3)CN(C)[C@@H]1Cc1cn(C)c3cccc2c13 [NICERGOLINE]	0.1321
CC(C)OC(=O)CCC/C=C\C[C@@H]1[C@@H](/C=C/C(F)(F)COc2ccccc2)[C@H](O)C[C@@H]1O [TAFLUPROST]	0.14
CC1=C(C)C(=O)C(CCCCCCCCCC[P+](c2ccccc2)(c2ccccc2)c2ccccc2)=CC1=O	0.06177
CC(C)/N=c1\cc2n(-c3ccc(Cl)cc3)c3ccccc3nc-2cc1Nc1ccc(Cl)cc1 [CLOFAZIMINE]	0.5936
CCCCCCCCCCCCCCCC(=O)O[C@@H]1[C@@H](O)[C@@H](O)[C@@H]([C@H](NC(=O)[C@@H]2C[C@@H](CCC)CN2C)[C@H](C)Cl)O[C@@H]1SC [CLINDAMYCIN PALMITATE]	0.1881
C[C@@H](O)[C@H]1C(=O)N2C(C(=O)O)=C([C@H]3CCCO3)S[C@H]12 [FAROPENEM]	0.1823
Cc1cccc(C)c1NC(=O)CN1CCN(CCCC(c2ccc(F)cc2)c2ccc(F)cc2)CC1 [LIDOFLAZINE]	0.2006
COc1ccccc1OCCNCC(O)COc1cccc2[nH]c3ccccc3c12 (stereo not drawn) [CARVEDILOL]	0.5244
C=CCN1CC[C@]23c4c5ccc(O)c4O[C@H]2[C@@H](OCCOCCOCCOCCOCCOCCOCCOC)CC[C@@]3(O)[C@H]1C5 [NALOXEGOL]	0.106
COC(=O)N[C@H](C(=O)N1CCC[C@H]1c1ncc(-c2ccc(-c3ccc(-c4cnc([C@@H]5CCCN5C(=O)[C@@H](NC(=O)OC)C(C)C)[nH]4)cc3)cc2)[nH]1)C(C)C	-0.06011
COc1ccc2c(c1)c(CC(=O)OCC(C(=O)O)c1ccccc1)c(C)n2C(=O)c1ccc(Cl)cc1 (stereo not drawn)	0.05914
